Screening data: PubChem BioAssay, several laboratories
Compounds with a hit are over-represented: about 22% of the library has one in this group of screens.
F-actin modifier = modifiers of F-actin cytoskeleton organization, primary screen, imaging, HUVEC, phalloidin staining, high-content imaging. 0.18% of 91,000 active. AID 836, 2007. HUVEC TNFa F-actin phalloidin imaging. inhibition, % at 2 µM;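 active = inhibition above the batch mean plus 3 SD and confirmed as a hit by visual image inspection, cut at about 30% in these data, passing the limit was not always enough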
CYP2C19 activ = human CYP2C19 activators, primary screen, biochemical, luminescence; AID 1025, 2008; recombinant CYP2C19, luciferin-H EGE luminescence; active compounds read high; 0 = fully inhibited enzyme, 1 = untreated enzyme; 96,000 tested, under 10 active; Cytochrome P450 2C19 (Homo sapiens), P33261; activation factor at 5 µM;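 active = activation factor of at least 2 at 5 µM in the primary screen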;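 note: 0 = wells with 2.5 mM tranylcypromine and 1 = vehicle-only wells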
CYP2C19 inh = blockers of cytochrome P450 2C19 activity – biochemical, luminescence, ADME assay, primary screen. AID 778, 2007. 21% of 96,000 active. CYP2C19 Supersomes, luciferin-H EGE luminescence, 30 min. P33261. inhibition, % at 5 µM;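 active = CYP2C19 inhibition above a set limit at 5 µM in the primary screen, cut at about 50% in these data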;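 note: plate controls were negative control wells for no effect and 2.5 mM tranylcypromine positive control for full effect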
CYP2C9 inh = blockers of cytochrome P450 2C9 activity – biochemical, luminescence, ADME assay, primary screen | P11712 | inhibition, % at 5 µM | 20% of 96,000 active | CYP2C9 Supersomes, luciferin-H conversion;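 active = blocking of liver enzyme CYP2C9 beyond about 50% at 5 µM, limit read from the data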
Target sequence (P11712 whole entry, looked up): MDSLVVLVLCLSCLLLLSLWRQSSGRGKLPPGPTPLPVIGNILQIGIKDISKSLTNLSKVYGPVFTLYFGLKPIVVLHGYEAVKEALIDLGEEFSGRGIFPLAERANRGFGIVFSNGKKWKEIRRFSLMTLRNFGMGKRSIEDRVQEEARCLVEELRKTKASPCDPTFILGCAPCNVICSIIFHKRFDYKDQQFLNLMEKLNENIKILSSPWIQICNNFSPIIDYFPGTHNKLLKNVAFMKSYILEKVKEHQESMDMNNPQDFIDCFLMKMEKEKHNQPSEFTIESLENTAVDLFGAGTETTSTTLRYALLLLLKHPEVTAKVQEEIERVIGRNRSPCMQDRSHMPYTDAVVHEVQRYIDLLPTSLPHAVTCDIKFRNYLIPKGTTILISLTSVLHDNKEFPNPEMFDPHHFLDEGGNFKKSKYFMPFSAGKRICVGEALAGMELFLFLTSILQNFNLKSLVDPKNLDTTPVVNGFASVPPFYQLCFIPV
E-sel TNF inh = E-selectin induction blockers in HUVEC – imaging, immunofluorescence, high content, primary screen | 0.71% of 120,000 active | HUVEC TNFa-induced E-selectin immunofluorescence | AID 1246, 2008 | inhibition, % at 2 µM;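 active = inhibition above the batch mean plus 3 SD, and confirmed as a hit on visual image review, cut at about 43% in these data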;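 note: 0% = TNF-stimulated DMSO wells and 100% = unstimulated control wells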
CYP2C9 act = human CYP2C9 activators, primary screen, biochemical, luminescence. Cytochrome P450 2C9 (Homo sapiens), P11712. recombinant CYP2C9, luciferin-H conversion; active compounds read high; factor 1 = untreated enzyme, 0 = blocked. activation factor at 5 µM. 1.4% of 96,000 active;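 active = activation factor of 2 or more for CYP2C9 at a 5 µM dose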;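 note: 0 = sulfaphenazole-blocked wells and 1 = vehicle-only wells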
An asterisk follows results filed as active; / = not tested or not shown.

SMILES	F-actin modifier	CYP2C19 activ	CYP2C19 inh	CYP2C9 inh	E-sel TNF inh	CYP2C9 act
CCn1c(SCc2nc3ccccc3[nH]2)nnc1-c1ccc(OC)cc1	-5	0.2	82*	27	-7	0.7
O=C1c2[nH]nc(-c3ccccc3O)c2C(c2cccc(Cl)c2)N1CC1CCCO1 (stereo not drawn)	-9	0.3	70*	88*	/	0.1
O=C(CCNc1ccc(F)cc1)c1cccc([N+](=O)[O-])c1	-52	0.4	56*	4	-2	1
O=C(NCc1ccco1)c1ccccc1NS(=O)(=O)c1ccc(Cl)s1	-11	1.2	-17	97*	12	0
CC(C)c1ccc(Nc2nnc(SCC(=O)Nc3ncc(S(=O)(=O)c4ccc([N+](=O)[O-])cc4)s3)s2)cc1	/	/	/	/	-55	/
Cn1c(=O)n(Cc2ccccc2)c(=O)c2c1nc(NCC1CCCO1)n2Cc1ccccc1 (stereo not drawn)	2	1	3	66*	-4	0.3
CCOCCCNc1nc2nc3ccc(C)cn3c(=O)c2cc1C(=O)NCC1CCCO1 (stereo not drawn)	/	/	/	/	14	/
COc1nc(N2CCOCC2)nc(-n2cccc2)n1	0	1	-2	11	-11	0.9
CN(CC(=O)NC1CCCCCCC1)S(=O)(=O)c1cnc[nH]1	/	/	/	/	-5	/
CCc1ccc(NC(=O)c2cnc(N3CCN(c4ccccn4)CC3)c3ccccc23)cc1	/	/	/	/	-17	/
CCOc1ccc(/C(O)=C2/C(=O)C(=O)N(CCN(C)C)C2c2ccccc2)cc1Cl (stereo not drawn)	/	/	/	/	-29	/
O=C(CCNC(=O)c1ccc(Br)o1)NCc1ccc(Cl)cc1	-1	0.9	6	-1	-29	1
N#C/C(=C(/O)CSc1ccccn1)c1nc2ccccc2s1	/	/	/	/	-35	/
CCC(CO)NC1=C([N+](=O)[O-])C(=O)CC(C)(C)C1 (stereo not drawn)	/	/	/	/	-1	/
Clc1ccc(C(c2nnnn2C2CCCC2)N2CCN(c3nc4ccccc4s3)CC2)cc1 (stereo not drawn)	-14	/	/	/	-32	/
Cc1ccc(OC(=O)C(C)c2cccc(C(=O)c3ccccc3)c2)cc1 (stereo not drawn)	-30	0.6	38	9	-32	0.9
CCCn1c(=NC(=O)c2ccco2)c(C(=O)OCC)cc2c(=O)n3ccccc3nc21	-7	1	2	24	58*	0.8
COCCCNC(=O)c1ccc(Cn2c(=O)c3ccccc3n(Cc3ccc(C)cc3)c2=O)cc1	-7	0.5	47	54*	-8	0.5
Cc1ccc(-c2csc(N(CCCN3CCOCC3)C(=O)c3ccco3)n2)cc1	24	0.1	87*	92*	-8	0.1
N=c1ccccn1CC(O)COc1ccccc1 (stereo not drawn)	/	1	4	-7	-28	1.1
O=C(CCCOc1ccc(Cl)cc1Cl)Nc1cccnc1	-13	0.3	72*	52*	-22	0.5
Fc1ccc(CSc2nncn2NCc2ccc3c(c2)OCO3)cc1	8	0.1	93*	83*	2	0.2
CCOC(=O)c1cc2sc(C)cc2n1CC(=O)NCCc1ccccc1	16	0	100*	46	4	0.5
COc1cccc(CNC(=O)CSCc2cnn(-c3ccccc3)c2-n2cccc2)c1OC	-9	0.1	94*	97*	41	0
COc1cc(NS(=O)(=O)c2ccc(C)cc2)ccc1-n1cnnn1	22	0.6	44	72*	-23	0.3
SMILES	F-actin modifier	CYP2C19 activ	CYP2C19 inh	CYP2C9 inh	E-sel TNF inh	CYP2C9 act
COc1ccc(OC)c(S(=O)(=O)Nc2ccc(C(C)=O)cc2)c1	-19	0.5	47	44	-18	0.6
CCOC(=O)c1ccc(NC(=O)C2CCCO2)cc1 (stereo not drawn)	-30	0.9	12	22	/	0.8
CCc1nc2cc(Cl)c(Cl)cc2[nH]1	-19	0.4	59*	25	-24	0.8
O=C(CC(SCCO)c1ccc(F)cc1)c1ccco1 (stereo not drawn)	10	0.8	22	26	20	0.7
CC(NC(=O)C1CCCN1S(=O)(=O)c1cccc2cccnc12)c1ccccc1 (stereo not drawn)	0	0.6	36	-85	9	1.8
COc1ccc2cc3cc(C(=O)N4CCN(Cc5ccc6c(c5)OCO6)CC4)oc3nc2c1	0	0.8	20	53*	-2	0.5
COc1ccc(C(=O)N2CCCC2)cc1	6	1	3	-5	4	1
O=C(O)C12C[C@H]3C[C@@H](C1)CC(n1ncc(N4CCN(c5ccccc5)CC4)c(Cl)c1=O)(C3)C2	/	/	/	/	3	/
CCCn1c(SCC(=O)Nc2nnc(-c3ccccc3)s2)nnc1-c1ccccn1	-6	0.3	73*	71*	-24	0.3
Cc1cc(-c2ccccc2)n(-c2ccc(C(N)=O)cc2)n1	/	/	/	/	-2	/
O=C(Nc1sc2c(c1C(=O)O)CCC2)c1ccc(F)cc1	/	/	/	/	2	/
CC(C)CSc1nc2c(=O)[nH][nH]c(=O)c2n1Cc1ccccc1	6	/	/	/	6	/
O=C(Nc1ccc2c(c1)OCO2)C(c1ccc(Cl)cc1)N1CCN(C(=O)c2ccco2)CC1 (stereo not drawn)	-18	0.3	75*	95*	7	0.1
c1ccc(-c2nnc(CN3CCC4(CC3)OCCO4)o2)cc1	-2	0.5	53*	3	-10	1
CCOC(=O)COc1ccc(S(=O)(=O)NCc2cccnc2)cc1	0	1	-1	5	17	0.9
NC(=O)c1ccc(-n2nnnc2Oc2ccccc2)cc1	-15	0.8	22	3	-22	1
CCOc1ccccc1C(=O)NCCCCCC(=O)O	14	0.9	14	-22	/	1.2
CCC(=O)N1CCN(c2ccc(NC(=O)c3cc4ccccc4o3)cc2Cl)CC1	-9	0.6	36	50*	/	0.5
Cc1cc(NCCN2CCOCC2)n2c(nc3ccccc32)c1C#N	17	0.8	22	42	-1	0.6
CN(c1cccc(NC(=O)Nc2cccc(Cl)c2)c1)S(C)(=O)=O	11	0.4	62*	72*	-9	0.3
CCOc1ccc(-n2c(=S)sc3c(=O)[nH]c(SCC(=O)C(C)(C)C)nc32)cc1	/	/	/	/	6	/
c1ccc(COCCN2CCN(CCOCc3ccccc3)CC2)cc1	1	0.4	57*	0	13	1
O=C(C1=COCCO1)N1CCN(C(c2ccccc2)c2ccccc2)CC1	-10	1	4	67*	-1	0.3
Cn1c(=O)c2c(SCc3cccnc3)nc(CC(C)(C)C)nc2n(C)c1=O	/	0.1	90*	98*	/	0
